Results taken from PubChem BioAssay (EPA / NIEHS).
The source made the active and inactive calls. Rule for the calls: active = hit-call score of the fitted dose curve at least 0.9, where 1 is the maximum; inactive = score below 0.9.

Legend:
[1] = APR_HepG2_NuclearSize_24hr: Apredica 24-hour HepG2 Assay for Nuclear Size (AID 2282907); details: high-content imaging, actives raise or lower the signal
Outline: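 HepG2 cells exposed 24 h to compounds at 0.39–200 uM (0.5% DMSO), fixed, Hoechst 33342 stained and imaged at 20x; nuclear diameter measured by automated image analysis, fitted bidirectionally against DMSO controls.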

[2] = APR_HepG2_CellLoss_24hr: Apredica 24-hour HepG2 Assay for Cell Loss (AID 2282908); details: high-content imaging;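 for AC50: fit in both directions so a hit may be cell loss or gain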
Outline: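 HepG2 cells exposed 24 hr to 0.39–200 uM compound in duplicate at 0.5% v/v final DMSO. Cells fixed in 3.7% formaldehyde and Hoechst 33342-stained. Cell number came from nuclear imaging at 20x. Bidirectional fit versus DMSO.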

[3] = APR_HepG2_MicrotubuleCSK_24hr: Apredica 24-hour HepG2 Assay for Microtubule CSK Stabilty (AID 2282909); details: HepG2 microtubule cytoskeleton imaging, actives raise or lower the signal
Outline: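 HepG2 cells were treated 24 hr with compound at 0.39–200 uM in duplicate (0.5% DMSO final), then fixed and permeabilized. Alpha-tubulin immunofluorescence was imaged by high-content microscopy, with bidirectional fitting against DMSO and taxol as positive control.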

[4] = APR_HepG2_MitoticArrest_24hr: Apredica 24-hour HepG2 Assay for Mitotic Arrest (AID 2282910); details: high-content imaging, actives raise or lower the signal
Outline: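 HepG2 cells, 24 h exposure at 0.39-200 uM (10 concentrations, duplicate, 0.5% DMSO). Fixed, stained for phospho-histone H3 with Hoechst; imaged by high-content microscopy, bidirectional fit versus DMSO.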

[5] = APR_HepG2_MitoMass_24hr: Apredica 24-hour HepG2 Assay for Mitochondrial Mass (AID 2282912); details: high-content imaging, actives raise or lower the signal
Outline: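 HepG2 cells exposed 24 hr to 0.39–200 uM compound, 0.5% v/v DMSO, in duplicate. Stained before fixation with 250 nM MitoTracker Red CMXRos for 30 min, then imaged at 20x with Hoechst nuclei. Fitted in both directions against DMSO.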

[6] = APR_HepG2_p53Act_24hr: Apredica 24-hour HepG2 Assay for p53 Activation (AID 2282913); details: high-content imaging, actives raise or lower the signal;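 note: p53 protein immunofluorescence averaged per cell in HepG2 with Hoechst nuclei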
Outline: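 Automated fluorescence imaging quantifies p53 immunostaining in HepG2 cells after a 24 hr exposure (0.39–200 uM, duplicate, 0.5% DMSO). Nuclei are located by Hoechst 33342 staining.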

[7] = APR_HepG2_CellCycleArrest_72hr: Apredica 72-hour HepG2 Assay for Cell Cycle Arrest (AID 2282914); details: high-content imaging, actives raise or lower the signal
Outline: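 Cell cycle arrest in HepG2 was scored from nuclear DNA content after 72 hr compound treatment (0.39–200 uM). Activity, either gain or loss, was fitted against the DMSO baseline.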

[8] = APR_HepG2_CellLoss_72hr: Apredica 72-hour HepG2 Assay for Cell Loss (AID 2282915); details: high-content imaging
Outline: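 HepG2 cells exposed 72 h to compound at 0.39–200 uM (10 concentrations, duplicate) in 0.5% DMSO. Fixed with 3.7% formaldehyde and Hoechst 33342-stained. Imaged at 20x; nuclear count gives cell number, fitted bidirectionally versus DMSO.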

[9] = APR_HepG2_MitoMembPot_24hr: Apredica 24-hour HepG2 Assay for Mitochondrial Membrane Potential (AID 2282911); details: imaging, actives raise or lower the signal
Outline: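 Human hepatoma HepG2 cultures received ten compound concentrations up to 200 uM for 24 hr. Membrane-potential dye signal, captured by automated fluorescence microscopy, was scored for gain or loss against DMSO controls.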

[10] = APR_HepG2_StressKinase_1hr: Apredica 1-hour HepG2 Assay for Stress Kinase (AID 2282906); details: HepG2 stress kinase (phospho-c-Jun) imaging, actives raise or lower the signal
Outline: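 HepG2 cells dosed 0.39-200 uM (0.5% DMSO) for 1 h, then formaldehyde-fixed. Stress kinase read by phospho-c-Jun immunofluorescence using high-content imaging; bidirectional fit vs DMSO.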

Measured: AC50

O=C(O)C(F)(F)C(F)(F)C(F)(F)C(F)(F)C(F)(F)F
inactive: [1] | [2] | [3] | [4] | [5] | [6] | [7] | [8]

Clc1ccc(Cl)cc1
inactive: [2] | [3] | [4] | [9] | [5] | [6] | [7] | [8]

N#Cc1ccc(N(CC(N)=O)CC(F)(F)F)cc1C(F)(F)F
inactive: [1] | [2] | [3] | [4] | [5] | [6] | [7] | [8]

CC(C)(O)C(=O)Nc1ccc([N+](=O)[O-])c(C(F)(F)F)c1
inactive: [1] | [2] | [3] | [4] | [5] | [6] | [7] | [8]

O=C(O)C(F)(F)C(F)(F)C(F)(F)C(F)(F)C(F)(F)C(F)(F)C(F)(F)C(F)(F)F
inactive: [3] | [9] | [7]
active: [2] 104 µM | [4] 139 µM | [5] 107 µM | [6] 114 µM | [8] 110 µM

CCCN(CCC)N=O
inactive: [1] | [2] | [3] | [4] | [9] | [5] | [6] | [7] | [8]

CC(C)(c1ccccc1)c1ccc(O)cc1
active: [2] 84.6 µM | [8] 63.3 µM
inactive: [3] | [4] | [9] | [5] | [6] | [7]

CN(C)c1nc(=O)n(C2CCCCC2)c(=O)n1C
inactive: [10] | [1] | [2] | [3] | [4] | [5] | [7] | [8]

C[C@]12CCC(=O)C=C1CC[C@@H]1[C@@H]2CC[C@]2(C)C(=O)CC[C@@H]12
inactive: [1] | [2] | [3] | [4] | [5] | [6] | [7] | [8]

O=C(NC(=O)c1cc(F)c(F)cc1Cl)Nc1cc(F)ccc1N1CCC(C(=O)O)CC1
inactive: [1] | [2] | [3] | [4] | [9] | [5] | [6] | [7] | [8]

O=S(=O)(O)C(F)(F)C(F)(F)C(F)(F)C(F)(F)F
inactive: [1] | [2] | [3] | [4] | [9] | [5] | [6] | [7] | [8]

ClC1=C(Cl)[C@]2(Cl)[C@@H]3[C@H]4C[C@H]([C@@H]5O[C@H]45)[C@@H]3[C@@]1(Cl)C2(Cl)Cl
active: [9] 59.3 µM
inactive: [1] | [2] | [3] | [4] | [5] | [6] | [7] | [8]

Cc1ccccc1CO[C@@H]1C[C@@]2(C(C)C)CC[C@]1(C)O2
inactive: [10] | [1] | [2] | [3] | [4] | [9] | [5] | [7] | [8]

O=C(O)C(F)(F)C(F)(F)C(F)(F)C(F)(F)C(F)(F)C(F)(F)C(F)(F)C(F)(F)C(F)(F)F
inactive: [3] | [9]
active: [1] 130 µM | [2] 108 µM | [4] 106 µM | [5] 109 µM | [6] 97.4 µM | [7] 66.8 µM | [8] 96 µM

CCNc1nc(NC(C)C)nc(SC)n1
inactive: [10] | [2] | [3] | [4] | [5] | [7] | [8]

CC(c1ccc(O)cc1)(c1ccc(O)cc1)c1ccc(O)cc1
active: [2] 113 µM | [4] 107 µM | [5] 109 µM | [6] 104 µM | [8] 115 µM
inactive: [1] | [3] | [7]

COS(=O)(=O)OC
inactive: [1] | [2] | [3] | [4] | [5] | [6] | [7] | [8]

CCC(C)(CC)c1cc(NC(=O)c2c(OC)cccc2OC)on1
inactive: [10] | [1] | [2] | [3] | [4] | [5] | [7]
active: [8] 66.4 µM

O=C(N[C@H]1CN2CCC1CC2)c1cc2ccoc2cn1
inactive: [2] | [3] | [4] | [5] | [6] | [7] | [8]
active: [9] 0.0336 µM

CCSC(=O)N(CC)C1CCCCC1
inactive: [10] | [1] | [2] | [3] | [4] | [5] | [7] | [8]

Nn1cnnc1
inactive: [2] | [3] | [4] | [9] | [5] | [6] | [7] | [8]

Cc1cc(-c2ccc(N)c(C)c2)ccc1N
active: [7] 66.7 µM
inactive: [2] | [3] | [4] | [9] | [5] | [6] | [8]

CCOP(=S)(OCC)SCSC(C)(C)C
inactive: [1] | [2] | [3] | [4] | [5] | [6] | [7] | [8]

O=NN(c1ccccc1)c1ccccc1
inactive: [1] | [2] | [3] | [4] | [5] | [6] | [7] | [8]

CCCCCCCCOC(=O)c1ccccc1C(=O)OCCCCCCCC
inactive: [1] | [2] | [3] | [4] | [5] | [6] | [7] | [8]

O=S(=O)(O)C(F)(F)C(F)(F)C(F)(F)C(F)(F)C(F)(F)C(F)(F)F
inactive: [1] | [2] | [3] | [4] | [5] | [6] | [7] | [8]

ClC(Cl)=C(c1ccc(Cl)cc1)c1ccc(Cl)cc1
active: [2] 55.3 µM | [4] 60.7 µM | [5] 50.4 µM | [6] 57.2 µM | [7] 17 µM | [8] 50 µM
inactive: [1] | [3]

CCC(C)(c1ccc(O)cc1)c1ccc(O)cc1
active: [2] 111 µM | [4] 106 µM | [5] 127 µM | [6] 101 µM | [8] 108 µM
inactive: [1] | [3] | [7]

CCC(C)c1cc([N+](=O)[O-])cc([N+](=O)[O-])c1O (configuration not stated)
inactive: [1] | [2] | [3] | [4] | [5] | [6]
active: [9] 100 µM | [7] 75.8 µM | [8] 51 µM

C1CC2OC2CC1C1CO1 (configuration not stated)
inactive: [1] | [2] | [3] | [4] | [9] | [5] | [6] | [7] | [8]

Cc1cc2c3c(c1)C(c1ccccc1)=N[C@@H](NC(=O)c1ccncc1)C(=O)N3CC2
active: [8] 90.9 µM
inactive: [2] | [3] | [4] | [9] | [5] | [6] | [7]

CN(C)CCO
inactive: [1] | [2] | [3] | [4] | [5] | [6] | [7] | [8]

CCCCCCCCCc1ccc(O)cc1
inactive: [2] | [3] | [4] | [5] | [6] | [7] | [8]

O=C(NC(=O)c1c(F)cccc1F)Nc1cc(Cl)c(OC(F)(F)C(F)F)c(Cl)c1
inactive: [2] | [3] | [4] | [5] | [6] | [7] | [8]

C=CC(=O)NCNC(=O)C=C
inactive: [2] | [3] | [4] | [5] | [6] | [7] | [8]

Oc1ccc(C(c2ccc(O)cc2)(C(F)(F)F)C(F)(F)F)cc1
active: [8] 36.7 µM
inactive: [2] | [3] | [4] | [9] | [5] | [6] | [7]

C[C@]12CCC(=O)C=C1CC[C@@H]1[C@@H]2CC[C@@]2(C)[C@H]1CC[C@]2(C)O
inactive: [2] | [3] | [4] | [5] | [6] | [7] | [8]

CCOC(=O)C(O)(c1ccc(Cl)cc1)c1ccc(Cl)cc1
active: [2] 72.3 µM | [3] 89.7 µM | [4] 70.5 µM | [5] 59.5 µM | [6] 82.7 µM | [7] 44.7 µM | [8] 69.6 µM

Cc1ccccc1[N+](=O)[O-]
inactive: [2] | [3] | [4] | [5] | [6] | [7] | [8]

ClC1=C(Cl)[C@]2(Cl)[C@@H]3[C@@H](Cl)[C@H]4O[C@H]4[C@@H]3C1(Cl)C2(Cl)Cl
inactive: [9] | [5]
active: [2] 81.7 µM | [3] 82.1 µM | [4] 66.5 µM | [6] 87.7 µM | [7] 86.3 µM | [8] 75.4 µM

Cc1cccc([N+](=O)[O-])c1
inactive: [2] | [3] | [4] | [5] | [6] | [7] | [8]

CCC(=O)O[C@H]1CC[C@H]2[C@@H]3CCC4=CC(=O)CC[C@]4(C)[C@H]3CC[C@]12C
inactive: [3] | [6] | [7]
active: [2] 107 µM | [4] 116 µM | [5] 107 µM | [8] 125 µM

Nc1ccc(-c2ccc(N)cc2)cc1
active: [6] 100 µM
inactive: [2] | [3] | [4] | [5] | [7] | [8]

Clc1ccc(C(c2ccccc2Cl)C(Cl)(Cl)Cl)cc1 (configuration not stated)
active: [2] 70.5 µM | [3] 74.4 µM | [4] 69.4 µM | [5] 65.7 µM | [6] 75.5 µM | [7] 24.6 µM | [8] 70.6 µM

NS(=O)(=O)C(F)(F)C(F)(F)C(F)(F)C(F)(F)C(F)(F)C(F)(F)C(F)(F)C(F)(F)F
active: [2] 93.4 µM | [9] 72.5 µM | [6] 101 µM | [7] 46.1 µM | [8] 63.4 µM
inactive: [3] | [4] | [5]
